E coli growth-1 – counter-screen for AddAB inhibitors: E. coli growth inhibition; E. coli V3065 growth, OD600 absorbance, 18 h; inhibition, % at 11.9 µM; 330,000 tested, 0.27% active; AID 449728;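 active = inhibition above the campaign's mean inhibition across all tested compounds plus 3 SD, cut at about 9.9% in these data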;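 also: uninfected addAB+ strain grown without phage in ampicillin broth; 0% = DMSO wells and 100% = ciprofloxacin 0.95 µg/ml wells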
phage Ecoli inh – E. coli growth loss with phage present; inhibition, % at 11.9 µM; 360,000 tested, 0.26% active; growth absorbance; in the data active = inhibition above about 11%
AddAB inh – less growth of phage-infected E. coli with AddAB; E. coli expressing H. pylori AddAB, absorbance growth; inhibition, % at 11.9 µM; 330,000 tested, 0.29% active; in the data active = inhibition above about 12%;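 also: 0% = vehicle wells of infected cells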
Tat transport – E. coli Tat transport inhibition; E. coli MC4100 TorA-mCherry Tat export, fluorescence; inhibition, % at 10 µM; 340,000 tested, 0.036% active;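 active = mean replicate inhibition at least 50% and at least half of replicates individually reaching 50%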;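 also: exported cargo escapes ClpAP degradation while cytoplasmic cargo is degraded and loses fluorescence; 0% = median of neutral control wells and 100% = median of NaSCN control wells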
E coli growth-2 – blocks Escherichia coli growth. OD600, 23 h; active compounds read low. AID 1053175. 330,000 tested, 0.21% active. OD600 absorbance (no concentration beside the values);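 active = OD600 absorbance below the run mean of sample wells minus 3.6 SD, in any replicate, cut at about 0.56 in these data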
RecBCD conf – growth loss of phage-infected V66 E. coli, RecBCD confirmation screen | shares compounds with phage Ecoli inh | E. coli V66 + T4 2- phage, growth OD | inhibition, % at 11.9 µM | 890 tested, 45% active | AID 651982;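 active = mean inhibition over triplicates exceeding the hit threshold derived in the original primary screen, cut at about 11% in these data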
Ecoli viability – counter-screen for RecBCD inhibitors: inhibitors of bacterial viability; shares compounds with phage Ecoli inh; inhibition, % at 11.9 µM; E. coli viability, absorbance (OD) growth; 890 tested, 29% active; AID 651983; in the data active = inhibition above about 20%;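 also: E. coli strain V66 grown with compound alone and no phage infection; 0% = bacteria with DMSO vehicle only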
AddAB phage OD – growth loss of phage-infected AddAB E. coli, RecBCD counter-screen | 890 tested, 45% active | inhibition, % at 11.9 µM | AID 651984 | E. coli expressing H. pylori AddAB + T4 phage, OD growth; gene 2 mutant T4, recBCD-deleted host | shares compounds with phage Ecoli inh;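 active = mean inhibition above the solvent-only control wells' mean plus 3 SD, cut at about 22% in these data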;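 also: higher means less bacterial growth from phage killing when AddAB is blocked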
An asterisk follows results filed as active. In the library only some 0.51% were active in any assay of this set; here they are far more common.

Results for CCCOc1ccc(C=NNC(=S)Nc2ccccc2[N+](=O)[O-])c(O)c1 ?
E coli growth-2: 0.7

Results for O=C(O)c1nn(CCSc2ccccc2F)c(=O)c2ccccc12 ?
E coli growth-1: 0; phage Ecoli inh: 37*; AddAB inh: -1; Tat transport: -4; E coli growth-2: 0.7; RecBCD conf: -5; Ecoli viability: -5; AddAB phage OD: 0

Results for CCC(NC(=O)Nc1nnc(C(F)(F)F)s1)(C(F)(F)F)C(F)(F)F ?
E coli growth-1: 9; phage Ecoli inh: 12*; AddAB inh: 5; Tat transport: -21; E coli growth-2: 0.61; RecBCD conf: 10; Ecoli viability: 10; AddAB phage OD: 9

How did COc1ccc2[nH]c(C)c(CCN3C(=O)C4CC=CCC4C3=O)c2c1 (stereo unspecified) do in these assays?
E coli growth-1: -1; phage Ecoli inh: 2; AddAB inh: 3; Tat transport: 6; E coli growth-2: 0.73

How did CCN1CC2C3C(=O)N(C)C(=O)C3[C@](Cc3ccccc3)(C1=O)N2C(=O)c1ccc(Cl)cc1 (stereo partly specified) do in these assays?
E coli growth-2: 0.65

What do the screens show for `O=C1C=C(c2cccc3c2sc2ccccc23)CC(c2ccc(Cl)cc2)C1` (stereo unspecified)?
E coli growth-2: 0.78

Results for NC(=S)NN=Cc1cc(-c2cccc(N)c2)ccn1 ?
phage Ecoli inh: 21*; RecBCD conf: 14*; Ecoli viability: 16; AddAB phage OD: 32*

How did Cc1cc(C)cc(NC(=O)Cn2cc3c(n2)CCCCC3)c1 do in these assays?
E coli growth-1: -1; AddAB inh: 2; E coli growth-2: 0.77

How did NCCCCCNC(=O)c1[nH]cnc1C(=O)NC(Cc1ccccc1)C(=O)OCc1ccccc1 (stereo unspecified) do in these assays?
E coli growth-2: 0.7

Results for CCn1cc(C(=O)N[C@H](C(=O)NCCCOC)C(C)C)c(=O)c2cc3c(cc21)OCO3 ?
E coli growth-1: -3; phage Ecoli inh: 0; AddAB inh: 2; Tat transport: -4; E coli growth-2: 0.66

Results for O=C(NNC(=O)c1cc2ccccc2o1)c1ccncc1 ?
E coli growth-1: -1; phage Ecoli inh: 4; AddAB inh: -2; Tat transport: 5; E coli growth-2: 0.64

Results for CC(=O)NC(c1ccc(C)cc1)c1cc(Cl)c2cccnc2c1O (stereo unspecified) ?
phage Ecoli inh: 21*; Tat transport: -8; RecBCD conf: 12*; Ecoli viability: 16; AddAB phage OD: 17

How did Nc1ccc(Cn2ccc3c4c(N)nc(N)nc4ccc32)cc1 do in these assays?
phage Ecoli inh: 100*; Tat transport: 17; RecBCD conf: 103*; Ecoli viability: 105*; AddAB phage OD: 105*

How did COc1ccc(C(=O)CSc2nnc3ccc(-c4ccccn4)nn23)cc1 do in these assays?
E coli growth-1: 1; phage Ecoli inh: 25*; AddAB inh: 1; Tat transport: -12; E coli growth-2: 0.74; RecBCD conf: -3; Ecoli viability: -3; AddAB phage OD: -4

Results for FC(F)(F)Sc1ccc(NC(=S)NCc2ccccc2)cc1 ?
E coli growth-1: 10*; phage Ecoli inh: 13*; AddAB inh: 11; Tat transport: -13; E coli growth-2: 0.6; RecBCD conf: 7; Ecoli viability: 8; AddAB phage OD: 13

Results for Cc1ccc(-c2[nH]c3cc(C(N)=O)ccc3c(=O)c2O)cc1 ?
E coli growth-1: -4; phage Ecoli inh: 3; AddAB inh: 2; Tat transport: -9

What do the screens show for `CCOc1ccc2oc(C(=O)O)c(C)c2c1`?
E coli growth-1: 2; phage Ecoli inh: 2; AddAB inh: 1; Tat transport: -8; E coli growth-2: 0.71

Results for Cc1ccc2sc(-c3ccc(NC(=O)C=CC(=O)O)cc3)nc2c1 ?
E coli growth-2: 0.66

How did CCOc1ccc(C2=CC(=O)CC(c3ccc(OC)cc3)C2)cc1 (stereo unspecified) do in these assays?
E coli growth-2: 0.63

What do the screens show for `Nc1nc(Sc2ccc([N+](=O)[O-])c3nonc23)c2[nH]cnc2n1`?
phage Ecoli inh: 39*; Tat transport: -5; RecBCD conf: 44*; Ecoli viability: 51*; AddAB phage OD: 68*

How did O=C1C=C(c2ccc3ccccc3c2)CC(c2ccc(Cl)cc2)C1 (stereo unspecified) do in these assays?
E coli growth-2: 0.74

Results for CC1CCc2nc(C(C#N)=Cc3cccnc3)sc2C1 (stereo unspecified) ?
E coli growth-2: 0.64

How did O=C(NCc1ccc2c(c1)CCO2)Nc1cccc(C(F)(F)F)c1 do in these assays?
E coli growth-1: -1; phage Ecoli inh: 11*; AddAB inh: 3; Tat transport: 5; E coli growth-2: 0.66; RecBCD conf: 0; Ecoli viability: 0; AddAB phage OD: 5

Results for CCCC(=O)NC(c1ccc(N(C)C)cc1)c1c(O)ccc2ccccc12 (stereo unspecified) ?
E coli growth-1: -3; phage Ecoli inh: 4; AddAB inh: -3; Tat transport: 1; E coli growth-2: 0.67

How did CCOc1cccc(C=NNC(=O)C(=O)Nc2cccc(C(F)(F)F)c2)c1O do in these assays?
phage Ecoli inh: 18*; RecBCD conf: 11*; Ecoli viability: 15; AddAB phage OD: 16

How did C=CCOC(=O)C1=CC(C2CCCCC2)CC(OCc2ccc(CO)cc2)O1 (stereo unspecified) do in these assays?
E coli growth-2: 0.63

How did C=CCn1c(=O)c(C(=O)NCCc2ccccc2)c(O)c2ccccc21 do in these assays?
E coli growth-1: 13*; phage Ecoli inh: 13*; AddAB inh: 10; Tat transport: 7; E coli growth-2: 0.65; RecBCD conf: 6; Ecoli viability: 10; AddAB phage OD: 8

Results for Nc1nc(N)c2cc(S(=O)(=O)c3ccc4ccccc4c3)ccc2n1 ?
phage Ecoli inh: 28*; RecBCD conf: 101*; Ecoli viability: 99*; AddAB phage OD: 101*

What do the screens show for `CC(O)C1CNCCN1CCc1cccc2ccccc12` (stereo unspecified)?
E coli growth-2: 0.64

Compound activity (PubChem BioAssay)
